# VLA-4 inh – inhibition in a human VLA-4 binding assay; P13612; inhibition, % (about 7 µM as worked out from the volumes in the protocol); 330,000 tested, 0.2% active; AID 2557; VLA-4 expressing cells, ligand binding flow cytometry; in the data active = inhibition above about 50%
# Target sequence (P13612 whole entry, looked up): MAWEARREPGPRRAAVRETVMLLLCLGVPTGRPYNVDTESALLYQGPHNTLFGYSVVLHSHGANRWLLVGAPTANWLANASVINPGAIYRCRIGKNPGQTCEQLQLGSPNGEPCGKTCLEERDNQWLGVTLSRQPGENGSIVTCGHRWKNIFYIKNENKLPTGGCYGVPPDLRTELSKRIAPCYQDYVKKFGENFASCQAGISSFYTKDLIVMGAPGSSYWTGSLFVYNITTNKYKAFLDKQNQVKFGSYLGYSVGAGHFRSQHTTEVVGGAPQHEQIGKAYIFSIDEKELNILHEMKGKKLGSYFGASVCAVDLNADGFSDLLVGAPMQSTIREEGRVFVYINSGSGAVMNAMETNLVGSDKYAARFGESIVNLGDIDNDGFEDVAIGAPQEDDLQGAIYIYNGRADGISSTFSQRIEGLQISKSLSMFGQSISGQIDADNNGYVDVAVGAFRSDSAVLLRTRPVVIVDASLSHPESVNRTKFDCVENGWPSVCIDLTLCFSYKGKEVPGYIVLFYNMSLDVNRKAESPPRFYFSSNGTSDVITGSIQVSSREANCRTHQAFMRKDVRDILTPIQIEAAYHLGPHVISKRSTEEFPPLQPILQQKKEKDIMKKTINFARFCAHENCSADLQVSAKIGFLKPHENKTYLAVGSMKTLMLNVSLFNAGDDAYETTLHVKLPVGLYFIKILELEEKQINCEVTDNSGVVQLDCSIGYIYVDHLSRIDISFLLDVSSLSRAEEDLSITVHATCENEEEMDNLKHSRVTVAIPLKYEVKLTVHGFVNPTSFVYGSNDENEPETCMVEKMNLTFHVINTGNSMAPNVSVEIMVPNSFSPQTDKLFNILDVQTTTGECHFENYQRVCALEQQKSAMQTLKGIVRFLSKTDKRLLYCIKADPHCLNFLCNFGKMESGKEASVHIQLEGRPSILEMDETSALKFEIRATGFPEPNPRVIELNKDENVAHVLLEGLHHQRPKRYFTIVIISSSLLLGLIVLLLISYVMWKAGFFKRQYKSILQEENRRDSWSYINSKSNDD
# ABCB6 inh MLPCN – inhibitors of human ABC transporter ABCB6. Q9NP58. K562-ABCB6 porphyrin accumulation, flow cytometry, 1 h; hits give low values. fluorescence ratio to DMSO, % at 10 µM. 360,000 tested, 0.19% active. AID 602162;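 active = fluorescence ratio to DMSO below 75%, the collection mean minus 3 SD; inconclusive = too few cells collected in the well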;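 note: signal is porphyrin accumulated inside mitochondria; 100% equals median channel fluorescence of DMSO control wells; lower ratio means ABCB6 inhibition with less porphyrin fluorescence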
# GASC-1 inh – blocks human GASC-1 demethylase activity. GST-JMJD2C(1-420) H3K9me3 demethylation, DELFIA europium. Q9H3R0. 330,000 tested, 0.069% active. inhibition, % at 2.35 µM;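 active = more than half of a compound's replicate wells show inhibition beyond 50%, single wells judged on their own value; inconclusive = some, but no more than half, of replicates pass 50% inhibition; inactive = no replicate passes 50% inhibition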;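 note: signal counts dimethyl H3K9 product captured on neutravidin plate; 0% = median of DMSO wells and 100% = 0.3 times that DMSO median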
# PolyA inh – inhibitors of polyadenylation in S. cerevisiae; S. cerevisiae SKY197-pL101 polyadenylation reporter, beta-gal luminescence; efflux-impaired pdr1/pdr3 knockout yeast; score 100 = 6 SD above DMSO; 300,000 tested, 0.02% active; AID 1875; activity score, % at 12 µM;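 active = lowest replicate activity score at least 50, where 100 means six control SD above control mean; inconclusive = lowest score under 50 but half or more replicates reach 50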;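 note: yeast exposed to compound for 9 h at 30 °C; higher score means more reporter readthrough which indicates perturbed polyadenylation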
# VLA-4 allo CP – confirmation of allosteric modulators of human VLA-4 integrin; shares compounds with VLA-4 inh; U937 cells, HUTS-21 LIBS mAb binding, flow cytometry; LDV ligand present at threefold Kd; inhibition, % at 6.7 µM; 1,300 tested, 2% active; AID 2813; in the data active = inhibition above about 40%;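 note: 0% = ligand without compound and 100% = no ligand background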
# An asterisk follows results filed as active; ? = inconclusive; · = no result given; ! = repeats disagree. Sampled rows, rich in hits. Any-hit rate of the full collection: about 0.44%.
SMILES,VLA-4 inh,ABCB6 inh MLPCN,GASC-1 inh,PolyA inh,others
O=c1[nH]c(=O)n(CCC2=CCCCC2)c(O)c1/C=N/Nc1cccc2ccccc12,0,124,-10,3,
CCN1C[C@]2(CO)CC[C@H](OC)[C@@]34C2[C@H](OC)[C@@](O)(C13)[C@@]1(O)C[C@H](OC)[C@H]2C[C@@H]4[C@@H]1[C@H]2OC,-2,99,-11,-7,
C=C1C(=O)OC2CC3(C)OC3C3OC3C3=CC(OC3=O)C12 (stereo not drawn),·,36*,·,·,
CCN1CCN(Cc2cc(C(C)(C)C)c(O)c(C(C)(C)C)c2)CC1,-1,·,-4,-11,
CC1CCCN(C(=O)CN2C3CCC2CC(O)(c2ccc(F)cc2)C3)C1 (stereo not drawn),18,100,3,0,
CC1CCCN(C(=O)CCl)C1 (stereo not drawn),56*,103,-11,7,
COC(=O)C[C@]1(C(=O)OC)CN(C#N)N(c2ccc(Cl)cc2)C12c1ccccc1-c1ccccc12,57*,81,4,-31,VLA-4 allo CP=32
COC(=O)C1C(OC(=O)c2ccccc2)CC2CCC1N2C (stereo not drawn),3,97,-13,?,VLA-4 allo CP=-5
C=CCn1c(C)c(C=C2C(=O)NC(=O)NC2=O)c2ccccc21,0,116,50*,5,
O=C1OCCC1C(=O)c1ccccc1 (stereo not drawn),·,92,·,·,
Cn1ncnc2c(=O)n(C)c(=O)nc1-2,42,112,81*,10,
C=CCc1cc(C=C2C(=O)NC(=O)NC2=O)cc(OC)c1OCc1ccc(C(=O)O)cc1,24,100,9,9,
COc1cc(/C=C/c2nc3ccccc3c(=O)n2-c2cccc(O)c2)ccc1O,-86,143,-5,61*,
O=C1NC(=O)C(C(CC(=O)c2ccccc2)c2ccccc2)C(=O)N1 (stereo not drawn),-4,102,53*,5,
Nc1ncc2[nH]cnc2n1,53*!,98,-36,8,VLA-4 allo CP=2
CCN1CCN(c2ncnc3ccc(Br)cc23)CC1,1,100,3,23,
CN1CCN(c2ccc(C=O)cc2)CC1,-1,93,59*,-11,
Cc1ccc(-c2cc(-c3ccccc3)cc(-c3ccccc3)[n+]2-c2ccccc2)cc1,-1,86,-11,-16,
CCOCCCNC(=O)Cn1nc(-c2ccc(OC)c(OC)c2)ccc1=O,·,89,·,·,
O=C1NC(=O)N(Cc2ccc(F)cc2)C(=O)/C1=C\C=C\c1ccco1,32,95,69*,16,
Cc1ccc(-c2cc(-c3ccc(C)cc3)[n+](-c3ccccc3)c(-c3ccc(C)cc3)c2)cc1,54*,90,-27,6,VLA-4 allo CP=3
O=C(Cn1cc(C(=O)c2ccccc2F)c2ccccc21)NCc1ccco1,0,101,6,-4,
CN1C(=O)C(Cc2ccc(OCc3ccccc3)cc2)C(=O)N(C)C1=O,-3,95,50*,-7,
O=S(=O)(NC1CCCCCCC1)OCC(Cl)(Cl)Cl,2,98,31,5,
Cc1ccsc1C(=O)C1CCCN(Cc2cnc(N3CCOCC3)s2)C1 (stereo not drawn),13,91,5,-2,
SMILES,VLA-4 inh,ABCB6 inh MLPCN,GASC-1 inh,PolyA inh,others
O=C1NC(=O)N(Cc2ccccc2)C(=O)/C1=C\c1ccco1,26,102,10,12,
O=C(N/N=C/c1c(O)n(C2CCCCC2)c(=S)[nH]c1=O)c1ccccc1,4,12*,1,-24,
COCCNC(=O)Cn1cc(C(=O)c2ccccc2F)c2ccccc21,6,102,-5,-1,VLA-4 allo CP=1
COc1cc(CC2C(=O)N(C)C(=O)N(C)C2=O)ccc1OCc1ccccc1,12,94,52*,1,
O=C(N/N=C/c1c(O)n(C2CCCCC2)c(=S)[nH]c1=O)c1ccccc1O,21,111,13,-19,
Cn1cc(C=C2C(=O)NC(=O)NC2=O)c2ccccc21,7,96,0,1,
COC(=O)[C@@H]1[C@@H](C(=O)OC)C2(c3ccccc3-c3ccccc32)N(c2ccc(Cl)cc2)N1C#N,58*,87,4,-23,VLA-4 allo CP=38
CCOC(=O)C1=CC(=C2C(=O)N(CC)C(=S)N(CC)C2=O)c2ccccc2O1,-13,·,53*,15,
CN1CCN(c2ccc(N)cc2)CC1,4,100,4,15,
COC(=O)C1=C(c2ccc(Cl)c(C(F)(F)F)c2)C[C@@H]2CC[C@H]1N2C(=O)N1CCC(O)(c2ccc(Cl)cc2)CC1,-1,98,·,·,
